The structures appear in SMILES notation. Potency and affinity values are given separately. Active and inactive are the calls of the source. Entries that show only a call come without a potency. How the calls were made is not given here.

The assay is described as follows: HEK293 cell viability loss – plate reader, cherry-pick, cytotoxicity control, dose response (AID 651899).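 Further: cells exposed to compound for 48 hours.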 As to conditions: series mostly up to 26 µM.
As for `Cc1nc2nc(SCC(=O)N3CCC4(CC3)OCCO4)nn2c(C)c1Cc1ccccc1`, the call was inactive.

With `COc1ccc2c(c1)c(C(=O)CN1CCC3(CC1)OCCO3)c(C)n2Cc1ccccc1`, the outcome was inactive.

For `O=c1[nH]c(N2CCN(Cc3ccc4c(c3)OCO4)CC2)nc2c1CCC2`, the result was inactive.

With `O=[N+]([O-])c1ccc(C[n+]2c(-c3ccccc3)cc(-c3ccccc3)cc2-c2ccccc2)cc1`, the call was inactive.

As for `CCc1nc2ccc(Br)cc2c(=O)n1-c1ccccc1C(F)(F)F`, the outcome was inactive.

Consider `COc1cc2c3cc1Oc1cc(ccc1O)C[C@@H]1c4c(cc(OC)c(O)c4Oc4cccc(c4)C[C@@H]3N(C)CC2)CC[N+]1(C)C`, for which the molecule was called inactive.

Take `CC(=O)N1CCN(c2ccc([N+](=O)[O-])cc2C=C2C(=O)NC(=O)NC2=O)CC1`: the molecule was classed as inactive.

Source of the values: PubChem BioAssay AID651899 (Broad Institute, 2012).
